Test results from the supplement of paper PMC11732987, “Enantioselective OTUD7B fragment discovery through chemoproteomics screening and high-throughput optimisation” (Communications Chemistry, 2025).
Unmarked numbers belong to inactive results.

compound: COc1cccc(CN(C)C(=O)CCl)c1; experiment: log2 ratio of Biotin-Ahx-Ub-VS probe labelling (compound/DMSO); higher = less target engagement, active = hit call of the paper (q ≤ 0.05, log2 ratio ≤ -1); conditions: compound concentration: 50uM; treatment time: 3 h
Experimental: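 Round 2 competitive ABPP in HEK293T lysate. Compounds were tested at 50 and 200 µM for 3 h, followed by Biotin-Ahx-Ub-VS enrichment and diaPASEF LC-MS/MS. Values are the average log2 ratio (compound/DMSO) from an unpaired t-test (n=3 treated, n=26 DMSO).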

UniProt O15372, sequence (O15372 whole entry): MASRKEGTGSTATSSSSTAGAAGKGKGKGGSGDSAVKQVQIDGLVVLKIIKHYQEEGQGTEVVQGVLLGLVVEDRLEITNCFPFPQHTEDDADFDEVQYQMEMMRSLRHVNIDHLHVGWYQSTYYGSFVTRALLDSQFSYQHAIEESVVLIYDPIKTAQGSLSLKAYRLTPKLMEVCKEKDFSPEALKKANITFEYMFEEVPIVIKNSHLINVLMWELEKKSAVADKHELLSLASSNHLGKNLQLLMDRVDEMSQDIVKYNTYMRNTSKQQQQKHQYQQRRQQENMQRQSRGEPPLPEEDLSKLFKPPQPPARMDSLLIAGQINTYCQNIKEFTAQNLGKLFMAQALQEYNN
UniProt O94966, sequence (O94966 whole entry): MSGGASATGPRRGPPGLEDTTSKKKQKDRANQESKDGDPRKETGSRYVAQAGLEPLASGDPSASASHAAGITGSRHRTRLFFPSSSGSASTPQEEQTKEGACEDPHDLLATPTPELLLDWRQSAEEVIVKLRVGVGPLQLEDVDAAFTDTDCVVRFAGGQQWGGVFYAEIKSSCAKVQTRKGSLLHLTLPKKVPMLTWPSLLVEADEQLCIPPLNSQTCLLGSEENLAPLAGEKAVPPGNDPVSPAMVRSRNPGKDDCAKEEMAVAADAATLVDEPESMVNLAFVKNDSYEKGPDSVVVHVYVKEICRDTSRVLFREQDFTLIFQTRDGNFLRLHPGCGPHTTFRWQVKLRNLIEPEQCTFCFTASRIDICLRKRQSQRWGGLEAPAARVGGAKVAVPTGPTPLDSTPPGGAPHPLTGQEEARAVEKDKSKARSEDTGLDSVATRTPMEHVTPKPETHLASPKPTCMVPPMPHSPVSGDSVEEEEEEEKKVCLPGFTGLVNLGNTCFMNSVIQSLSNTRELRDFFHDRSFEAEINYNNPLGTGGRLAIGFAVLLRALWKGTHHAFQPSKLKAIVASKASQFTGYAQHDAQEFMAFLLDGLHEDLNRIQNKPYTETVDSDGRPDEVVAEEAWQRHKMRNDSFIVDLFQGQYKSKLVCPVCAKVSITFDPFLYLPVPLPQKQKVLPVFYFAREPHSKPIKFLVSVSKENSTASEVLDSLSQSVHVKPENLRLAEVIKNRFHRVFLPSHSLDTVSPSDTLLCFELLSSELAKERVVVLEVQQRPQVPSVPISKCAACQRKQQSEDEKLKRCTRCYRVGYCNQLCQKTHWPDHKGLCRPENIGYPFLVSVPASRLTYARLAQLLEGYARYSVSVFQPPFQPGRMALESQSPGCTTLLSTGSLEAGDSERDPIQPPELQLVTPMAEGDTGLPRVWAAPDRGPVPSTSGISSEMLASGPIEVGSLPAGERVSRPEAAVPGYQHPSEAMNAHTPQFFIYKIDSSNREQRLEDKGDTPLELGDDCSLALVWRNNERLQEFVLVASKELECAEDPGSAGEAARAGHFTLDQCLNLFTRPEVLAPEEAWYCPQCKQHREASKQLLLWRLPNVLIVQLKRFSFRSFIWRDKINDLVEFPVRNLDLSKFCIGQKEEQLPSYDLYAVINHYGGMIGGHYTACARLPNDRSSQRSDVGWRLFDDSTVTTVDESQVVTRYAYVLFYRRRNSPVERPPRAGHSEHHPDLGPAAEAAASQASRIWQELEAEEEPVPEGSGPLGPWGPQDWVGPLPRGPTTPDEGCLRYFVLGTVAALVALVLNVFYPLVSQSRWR
UniProt Q92905, sequence (Q92905 whole entry, looked up): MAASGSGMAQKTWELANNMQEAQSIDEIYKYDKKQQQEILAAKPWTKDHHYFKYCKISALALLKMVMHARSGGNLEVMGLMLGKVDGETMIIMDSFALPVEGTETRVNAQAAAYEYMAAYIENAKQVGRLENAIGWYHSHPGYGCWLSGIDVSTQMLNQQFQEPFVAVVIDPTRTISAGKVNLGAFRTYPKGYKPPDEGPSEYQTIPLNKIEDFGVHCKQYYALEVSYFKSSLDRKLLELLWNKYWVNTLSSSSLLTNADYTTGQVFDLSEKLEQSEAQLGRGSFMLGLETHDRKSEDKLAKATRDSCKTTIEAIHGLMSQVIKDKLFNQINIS
UniProt Q13107, sequence (Q13107 whole entry): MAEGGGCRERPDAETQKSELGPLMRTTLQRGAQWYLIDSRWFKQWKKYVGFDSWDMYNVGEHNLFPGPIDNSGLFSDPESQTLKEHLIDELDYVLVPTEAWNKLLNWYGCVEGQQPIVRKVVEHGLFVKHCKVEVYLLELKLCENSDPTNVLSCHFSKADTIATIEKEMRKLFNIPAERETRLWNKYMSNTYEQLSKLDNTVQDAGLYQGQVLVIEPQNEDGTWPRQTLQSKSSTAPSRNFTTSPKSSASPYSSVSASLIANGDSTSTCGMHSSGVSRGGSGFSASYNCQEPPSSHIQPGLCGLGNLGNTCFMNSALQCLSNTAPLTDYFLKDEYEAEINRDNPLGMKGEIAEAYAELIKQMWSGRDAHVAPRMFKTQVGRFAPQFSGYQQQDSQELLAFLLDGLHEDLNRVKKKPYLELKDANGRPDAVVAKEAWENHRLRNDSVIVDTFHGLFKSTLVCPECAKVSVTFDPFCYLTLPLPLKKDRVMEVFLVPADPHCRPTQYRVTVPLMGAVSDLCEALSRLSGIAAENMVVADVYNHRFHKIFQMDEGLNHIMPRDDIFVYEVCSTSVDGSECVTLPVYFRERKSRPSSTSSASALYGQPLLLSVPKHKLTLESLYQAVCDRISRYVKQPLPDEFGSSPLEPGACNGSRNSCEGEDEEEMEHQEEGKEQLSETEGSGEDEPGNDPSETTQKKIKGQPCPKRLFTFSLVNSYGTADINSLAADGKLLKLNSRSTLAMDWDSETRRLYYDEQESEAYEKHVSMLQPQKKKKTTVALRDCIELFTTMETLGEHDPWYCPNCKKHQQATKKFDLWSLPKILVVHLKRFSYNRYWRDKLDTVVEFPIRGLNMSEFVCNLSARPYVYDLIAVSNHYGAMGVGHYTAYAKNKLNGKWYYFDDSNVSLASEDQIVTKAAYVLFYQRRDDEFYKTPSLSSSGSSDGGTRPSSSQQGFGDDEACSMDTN
UniProt Q93009, sequence (Q93009 whole entry, looked up): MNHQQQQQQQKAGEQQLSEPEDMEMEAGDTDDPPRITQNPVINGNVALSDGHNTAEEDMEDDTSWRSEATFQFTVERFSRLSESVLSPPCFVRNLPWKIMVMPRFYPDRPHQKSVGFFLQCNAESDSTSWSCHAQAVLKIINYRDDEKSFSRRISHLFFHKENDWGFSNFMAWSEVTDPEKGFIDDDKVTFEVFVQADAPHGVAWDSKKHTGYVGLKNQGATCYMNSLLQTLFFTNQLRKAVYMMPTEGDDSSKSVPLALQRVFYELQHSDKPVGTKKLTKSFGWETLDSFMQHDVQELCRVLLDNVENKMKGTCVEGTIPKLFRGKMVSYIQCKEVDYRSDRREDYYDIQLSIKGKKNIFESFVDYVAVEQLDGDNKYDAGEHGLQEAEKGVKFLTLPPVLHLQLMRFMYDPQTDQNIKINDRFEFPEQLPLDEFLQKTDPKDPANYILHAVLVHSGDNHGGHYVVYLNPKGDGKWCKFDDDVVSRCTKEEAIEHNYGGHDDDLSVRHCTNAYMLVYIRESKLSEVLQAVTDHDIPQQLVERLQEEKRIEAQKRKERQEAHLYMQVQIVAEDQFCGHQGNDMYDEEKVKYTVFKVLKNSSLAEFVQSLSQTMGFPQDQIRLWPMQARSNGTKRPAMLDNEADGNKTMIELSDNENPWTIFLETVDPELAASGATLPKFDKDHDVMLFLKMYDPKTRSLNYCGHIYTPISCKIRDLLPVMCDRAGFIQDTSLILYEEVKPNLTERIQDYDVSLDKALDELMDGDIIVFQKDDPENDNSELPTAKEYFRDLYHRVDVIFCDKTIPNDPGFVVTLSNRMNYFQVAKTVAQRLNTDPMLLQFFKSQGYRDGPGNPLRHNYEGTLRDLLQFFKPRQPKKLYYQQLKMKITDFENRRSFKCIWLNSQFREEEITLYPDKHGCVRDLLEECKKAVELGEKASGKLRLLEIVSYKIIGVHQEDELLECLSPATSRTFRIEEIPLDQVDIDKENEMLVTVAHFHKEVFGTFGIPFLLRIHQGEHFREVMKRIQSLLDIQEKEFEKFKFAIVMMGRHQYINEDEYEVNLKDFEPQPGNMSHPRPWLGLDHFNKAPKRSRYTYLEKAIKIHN
UniProt Q70EL2, sequence (Q70EL2 whole entry): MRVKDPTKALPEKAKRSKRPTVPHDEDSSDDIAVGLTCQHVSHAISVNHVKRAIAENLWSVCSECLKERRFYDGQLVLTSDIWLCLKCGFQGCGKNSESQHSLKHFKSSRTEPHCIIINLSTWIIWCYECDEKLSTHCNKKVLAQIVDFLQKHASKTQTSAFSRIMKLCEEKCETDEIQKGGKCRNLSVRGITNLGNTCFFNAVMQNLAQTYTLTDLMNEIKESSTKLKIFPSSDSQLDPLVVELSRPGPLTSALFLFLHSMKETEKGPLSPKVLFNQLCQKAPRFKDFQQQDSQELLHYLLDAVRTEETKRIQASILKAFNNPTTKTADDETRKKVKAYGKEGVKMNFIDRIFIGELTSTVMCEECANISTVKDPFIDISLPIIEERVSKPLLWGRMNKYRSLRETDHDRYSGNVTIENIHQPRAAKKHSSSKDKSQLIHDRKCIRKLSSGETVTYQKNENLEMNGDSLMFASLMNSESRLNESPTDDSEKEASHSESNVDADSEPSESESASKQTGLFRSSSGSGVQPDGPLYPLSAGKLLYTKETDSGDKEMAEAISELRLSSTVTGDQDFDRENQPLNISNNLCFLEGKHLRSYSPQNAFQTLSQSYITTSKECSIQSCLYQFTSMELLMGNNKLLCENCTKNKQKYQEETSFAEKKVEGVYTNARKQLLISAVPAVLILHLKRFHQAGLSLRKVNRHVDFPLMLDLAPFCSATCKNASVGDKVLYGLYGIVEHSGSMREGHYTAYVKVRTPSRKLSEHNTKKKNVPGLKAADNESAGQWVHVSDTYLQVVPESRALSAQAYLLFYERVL

| Target | log2 ratio of Biotin-Ahx-Ub-VS probe labelling |
| --- | --- |
| UniProt Q70EL2 | -0.17 |
| USP19 (UniProt O94966) | -0.209 |
| USP4 (UniProt Q13107) | -1.18 (active) |
| BAP1 (UniProt Q92560) | -1.22 (active) |
| COPS5 (UniProt Q92905) | -0.236 |
| USP7 (UniProt Q93009) | -0.4 |
| EIF3H (UniProt O15372) | -0.183 |
| VCPIP1 (UniProt Q96JH7) | -0.139 |

same assay, conditions: compound concentration: 200uM; treatment time: 3 h

| Target | log2 ratio of Biotin-Ahx-Ub-VS probe labelling |
| --- | --- |
| UniProt Q70EL2 | -1.02 (active) |
| USP19 (UniProt O94966) | -0.661 |
| USP4 (UniProt Q13107) | -0.498 |
| BAP1 (UniProt Q92560) | -3.29 (active) |
| COPS5 (UniProt Q92905) | -0.578 |
| USP7 (UniProt Q93009) | -1.53 (active) |
| EIF3H (UniProt O15372) | 0.043 |
| VCPIP1 (UniProt Q96JH7) | -0.277 |
